# ChEMBL document CHEMBL3988442, “University of Dundee, Small-Polar-MMV Screening Library” (2021)
# Target: T1, Aspartate--tRNA(Asp/Asn) ligase (Mycobacterium tuberculosis (strain ATCC 25618 / H37Rv)) (UniProt P9WFW3)
# T1 sequence (whole entry): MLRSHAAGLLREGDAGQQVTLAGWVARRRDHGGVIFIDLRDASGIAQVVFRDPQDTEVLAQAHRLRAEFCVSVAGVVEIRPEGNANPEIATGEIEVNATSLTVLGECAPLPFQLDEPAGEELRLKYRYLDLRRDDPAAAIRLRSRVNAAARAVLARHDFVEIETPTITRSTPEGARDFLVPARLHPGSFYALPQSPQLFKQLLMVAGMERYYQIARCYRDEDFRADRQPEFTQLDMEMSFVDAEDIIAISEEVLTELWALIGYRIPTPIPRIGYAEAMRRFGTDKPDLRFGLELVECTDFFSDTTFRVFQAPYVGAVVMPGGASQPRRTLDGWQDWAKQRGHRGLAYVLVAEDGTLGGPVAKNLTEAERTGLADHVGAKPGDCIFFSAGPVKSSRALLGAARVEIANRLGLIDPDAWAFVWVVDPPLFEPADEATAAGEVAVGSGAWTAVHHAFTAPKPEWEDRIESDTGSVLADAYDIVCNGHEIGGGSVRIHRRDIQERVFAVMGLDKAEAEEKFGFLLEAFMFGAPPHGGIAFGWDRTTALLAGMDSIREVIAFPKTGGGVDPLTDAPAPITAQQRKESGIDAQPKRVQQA
# Test: Assay for Asp RNA synthetase-1 from Mycobacterium tuberculosis
# Assay type: functional
# Parameters: scale not given: in the data most compounds retested in dose-response had high values
# Settings: 30 µM
row,SMILES,Percent Effect [%]
1,CCc1ccc(S(=O)(=O)Nc2cc(C(=O)O)c(F)cc2F)s1,-4.19
2,CC(C)(O)C1CCN(C(=O)Nc2nc(-c3ccccc3)ns2)CC1,1.51
3,O=C(Cc1cccc(F)c1)NCCNCc1ccco1,0.577
4,COCCCN(C)C1CCCN(Cc2noc(C)n2)C1 (stereo not given),-3.09
5,COCCCC1(CO)CCCN(CCS(C)(=O)=O)C1 (stereo not given),4.17
6,O=C(CN(Cc1ccccc1)CC1CCOCC1)Nc1nccs1,2.07
7,CCc1nc(CN(C)C2CCN(CCS(C)(=O)=O)C2)no1 (stereo not given),3.04
8,COc1ccccc1OC1CCN(Cc2cnc(N(C)C)nc2)CC1,-2.72
9,COCCN1CCC(CN(CC2CCCO2)C(=O)COC)CC1 (stereo not given),-4.26
10,Cc1ccsc1C(=O)NCCCn1nc2ccccn2c1=O,1.69
11,CC(O)CN1CCN(Cc2nnc(C3CC3)o2)CC1 (stereo not given),0.971
12,Cc1cc(-c2nnc(SCC(=O)O)n2C(C)c2ccccc2)nn1C (stereo not given),2.15
13,CC(OCC(F)(F)F)C(=O)N1CCCCC1 (stereo not given),1.09
14,Nc1nc(C2CCN(C(=O)c3cscn3)CC2)cs1,2.54
15,CC1c2ncc(COc3cccnc3)n2CCN1C(=O)Cc1ccco1 (stereo not given),-1.45
16,O=C(NC1CC1)c1cc(NC(=O)N2CCCC(O)C2)ccc1Cl (stereo not given),-0.137
17,Cc1cccc(CNCc2c(C(C)C)nn(C)c2N2CCOCC2)n1,7.04
18,Cc1csc(Nc2cc(C3CCCCN3C)nc(C)n2)n1 (stereo not given),-2.66
19,Cc1csc(C2CCCN(C(=O)c3cc(Cl)c[nH]3)C2)n1 (stereo not given),-3.61
20,CCCc1nc(N2CCN(CC)CC2)c2c(n1)c(C)nn2CC,11.2

row,SMILES,Percent Effect [%]
1,Cc1nc(CN2CCCN(CCOc3cccc(C#N)c3)CC2)no1,5.09
2,Cc1nn(C)cc1CN1CCC(C2Nc3ccccc3S(=O)(=O)N2)CC1 (stereo not given),-0.223
3,Cc1cccn2c(=O)cc(CN3CCCCC3Cn3cncn3)nc12 (stereo not given),-0.0141
4,Cc1ccc([C@]2(O)CC[C@H]3CN(Cc4cccc(Cl)c4Cl)C[C@H]32)nc1,7.16
5,COc1cc(CN(C)C(=O)Cc2c(C)nn(C)c2C)ccc1OC(F)F,-2.09
6,CCc1nc(CN2CCCN(C(=O)C(C)COC)CC2)cs1 (stereo not given),-0.303
7,Cc1noc(C)c1CNC(=O)N1CCC(CO)CC1,2.21
8,c1ccc(-c2nc(CN3CCCC3Cn3cncn3)cs2)cc1 (stereo not given),0.143
9,Cc1nc(CN2C[C@@H]3CN(C(=O)c4ccnnc4)C[C@@H]3C2=O)cs1,-3.71
10,c1ccc2cc(OCCN3CCOC(Cn4cncn4)C3)ccc2c1 (stereo not given),-2.92
11,Cc1cccc(CNC2CCCc3c2cnn3C)c1 (stereo not given),0.855
12,CCN(CC)C(=O)c1nnn(-c2ccc(C)cc2)c1C1CC1,-1.37
13,COC(=O)C1CCN(C(=O)c2ccc(C)c(NS(C)(=O)=O)c2)CC1,-1.09
14,CN(C)C(C(=O)N1CCC(N2CCSCC2)CC1)c1ccccc1F (stereo not given),-8.47
15,COc1ccc(CN2C[C@@H]3OCCN(CC4CCCO4)[C@@H]3C2)cc1 (stereo not given in full),-0.535
16,CC(C)(C)OC(=O)N1CCCC[C@H]1C(=O)NCc1nccs1,-1.06
17,CC(C)c1noc(CCC(=O)NC(C)c2nnc3n2CCCCC3)n1 (stereo not given),0.353
18,CN1CCN(Cc2cnc3n2CCN(Cc2cccs2)C3)CC1,5.52
19,O=C(C1CC1)N1CCCC1C1CCN(Cc2ccccc2)CC1 (stereo not given),-4.34
20,CC(=O)Nc1nc(C(=O)N2CCCC(c3cc(C)[nH]n3)C2)cs1 (stereo not given),0.141
